Experimental data published in PubChem BioAssay AID720513 (Broad Institute, 2013).
Out of some 2,100 compounds screened, about 480 (23%) were called active. Another 5% or so got no clear call; they are omitted.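 The calls were made as follows: active = fitted curve reaches 40% activation at or below the top valid concentration, in every replicate test; inconclusive = replicate tests disagree on the call; inactive = the rest, including activity in the opposite direction.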 The list is a sample of the results. Potency and affinity values are given separately.

Experiment: PGC1a acetylation increase, cellular AlphaLISA – cell-based, cherry-picked samples, set 6, dose response (AID 720513);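 also: cells made to overexpress flag tagged PGC1a plus GCN5 acetyltransferase by viral infection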
Settings: U2OS PGC1a acetylation AlphaLISA, overnight, 0 = neutral, -100 = inhibitor control; series mostly up to 19.5 µM

outcome, inactive:
O=C(c1ccc(Cl)cc1)C(Cn1cncn1)C(Sc1ccccc1)c1ccccc1 (stereo not drawn)
CCCNC(=O)N(C)C[C@H]1Oc2cc(C#CCC(C)C)ccc2S(=O)(=O)N([C@@H](C)CO)C[C@H]1C
COc1cc(CCC(=O)Nc2cc(C)cc(C)c2)cc(OC)c1OC
Cc1ccc(S(=O)(=O)N(CC2CO2)c2ccccc2[N+](=O)[O-])cc1 (stereo not drawn)
CC(C)c1ccccc1NC(=O)Cn1c(-c2ccccc2Cl)nc2ccccc21
O=S(=O)(O)c1nc2ccccc2n1Cc1ccc(Cl)cc1
O=S(=O)(c1ccc(N2CCC(c3ccc(Cl)cc3)=N2)cc1)N(CCO)CCO
COc1cccc(N2C(=NC(=O)c3ccccc3)SC3CS(=O)(=O)CC32)c1 (stereo not drawn)
CCOC(=O)c1ccc2[nH]c(C)c(CN3CCN(C)CC3)c(=O)c2c1
CC(Sc1nnc(N)s1)C(=O)Nc1ccc2c(c1)OCO2 (stereo not drawn)
CCCN(C)C[C@H]1Oc2cc(C#Cc3ccc(OC)cc3)ccc2S(=O)(=O)N([C@@H](C)CO)C[C@H]1C
C[C@H](CO)N1C[C@H](C)[C@H](CN(C)C(=O)C2CCCCC2)Oc2cc(-c3ccccc3)ccc2S1(=O)=O
Cc1cc(N)c2cc(NC(=O)/C=C/c3ccccc3Cl)ccc2n1
COc1ccc(-c2cn[nH]c2-c2ccc(O)cc2O)cc1
O=C(CCCc1cccs1)NCCc1c[nH]c2ccccc12
O=C(CN1C(=O)C2C3CC(C(Br)C3Br)C2C1=O)OCC(=O)c1cccc([N+](=O)[O-])c1 (stereo not drawn)
CC1=C(C(=O)OC(C)(C)C)C(c2ccc3ccccc3c2)NC(=O)N1C (stereo not drawn)
O=C(O)Cn1cc(C(=O)C(F)(F)F)c2ccccc21
O=C(Cn1cc(C(=O)c2cccs2)c2ccccc21)NCC1CCCO1 (stereo not drawn)
Cc1ccc(C(=O)Nc2nc(=O)n(C(=O)CC(C)C)s2)cc1
CN(C)c1ccc(/C=N/N(CCC#N)C2=NS(=O)(=O)c3ccccc32)cc1
O=C(COc1ccccc1Cl)Nc1ccc(Cl)cn1
COc1ccccc1C(=O)N1C(CC(=O)Nc2cc(Cl)ccc2C)C(=O)NC2CCCCC21 (stereo not drawn)
Cc1ccc(Sc2ncnc3onc(C)c23)c(C)c1
Cc1ccccc1CS(=O)(=O)c1nnc([C@H](CC(C)C)NC(=O)OC(C)(C)C)o1
COc1ccc(S(=O)(=O)N2CCC(C(=O)N3CCC(C(N)=O)CC3)CC2)cc1Cl
Cc1ccc(CN2CC(C(=O)N3CCN(S(=O)(=O)c4cccc(F)c4)CC3)CC2=O)cc1 (stereo not drawn)
CC(C)CC#Cc1ccc2c(c1)O[C@H](CN(C)C(=O)Cc1ccccc1)[C@H](C)CN([C@H](C)CO)S2(=O)=O
COCCn1c(C)c(C)c2c(NCCc3ccccc3)ncnc21
O=CNCCc1nc2ccccc2n1CCc1ccccc1
CN1CCN(C2=C(Cl)C(=O)N(CCc3ccccc3)C2=O)CC1
Cc1ccc(-c2ccc(C3[C@@H]4CN(C(=O)Nc5ccc(C(F)(F)F)cc5)C[C@H]3N4)cc2)cc1 (stereo partly drawn)
COCCNC(=O)CSc1nc2c(n1-c1ccccc1)CCCC2
C[C@@H]1CN([C@H](C)CO)C(=O)c2cccc(NC(=O)C3CCCCC3)c2O[C@@H]1CN(C)CC1CCCCC1
CCOC(=O)c1ccc(-c2c(-c3cc(OC)c(OC)c(OC)c3)noc2C)cc1F
O=C(C[C@@H]1C=C[C@@H](NC(=O)Nc2ccc(F)cc2)[C@@H](CO)O1)NCCN1CCCC1
CC(C)c1nc2sc3c(NCc4ccco4)ncnc3c2c2c1COC(C)(C)C2
O=C(Nc1ccc(F)cc1)c1sc2cc(C(F)(F)F)cnc2c1-c1cccs1
Cc1cccc(-c2ccc(C3[C@@H]4CN(C(=O)Nc5ccc(C(F)(F)F)cc5)C[C@H]3N4)cc2)c1 (stereo partly drawn)
COc1cccc(-n2c(Cc3cc(=O)[nH]c(=O)[nH]3)nnc2SCc2cccc(C(F)(F)F)c2)c1
COc1ccc(N(Cc2cc3cc(OC)ccc3[nH]c2=O)S(C)(=O)=O)cc1
COc1ccc(Oc2c(Cl)cnn(-c3ccccc3)c2=O)cc1
O=C(Nc1ccccc1)Nc1cc(Cl)cc(Cl)c1
C[C@H](CO)N1C[C@H](C)[C@@H](CN(C)C(=O)Nc2ccc(F)cc2)Oc2ncc(C#CC3CC3)cc2C1=O
O=C(c1ccco1)N1CCN(c2ncnc3scc(-c4cccs4)c23)CC1
COc1ccc(C2CC(c3cccs3)=NN2c2nc(C)c(C(C)=O)s2)cc1OC (stereo not drawn)
CCOC(=O)C1CCN(C(=O)CSc2ccc(Br)cc2)CC1
COc1ccccc1Oc1ccc2c(c1)C(=O)N(c1ccc(C)cc1)C2=O
O=C(O)c1cc(N2CCCCC2)ccn1
N#Cc1sc2nccc(Nc3ccccc3)c2c1N
c1ccc(N2CCN(C3CC4CCC3C4)CC2)cc1 (stereo not drawn)
COc1ccc(C(=O)Nc2ccc(S(=O)(=O)Nc3cc(C)nc(C)n3)cc2)cc1
Cc1ccc(OC[C@H](O)[C@H](C)NC(C)C)c2c1CCC2
CN(C)c1ccc(Sc2ccc3nc(N)nc(N)c3c2)cc1
O=C(Nc1cccc(F)c1)N1CC(=O)N2[C@@H](CO)[C@@H](c3ccc(C#Cc4cccnc4)cc3)[C@@H]2C1
CCCCCSc1nnc(C)c(=O)[nH]1
O=C(CC1CC1)N[C@H]1CC[C@@H](CCNS(=O)(=O)c2ccc(Cl)cc2)O[C@@H]1CO
CCOC(=O)NC(=O)CSc1nnnn1-c1ccc(C)cc1
CCOC(=O)c1c(-c2ccco2)csc1NC(=O)COC(=O)c1cnccn1
O=C(C[C@H]1CC[C@H](NC(=O)C2CCC2)[C@@H](CO)O1)NCC1CC1
Cc1ccccc1-c1ccc(C2[C@@H]3CN(C(=O)Nc4cccc(F)c4)C[C@H]2N3)cc1 (stereo partly drawn)
O=C(Nc1ccc(F)cc1)N1CCCCN2[C@H](CO)[C@@H](c3ccc(C#Cc4ccccc4)cc3)[C@H]2C1
COCCN(C(=O)CSc1nn(-c2ccc(F)cc2)c(=S)s1)c1c(N)n(CC(C)C)c(=O)[nH]c1=O
